In experiment [1] the target is Lysosomal acid glucosylceramidase (Homo sapiens) (UniProt P04062). Put plainly: Glucocerebrosidase-p2 (AID 348; in the data active = potency below about 10 µM; also: potency is read from the fitted curve at half-maximal effect). To be noted: purified GBA, blue fluorogenic substrate, 40 min. The procedure, abridged:
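Normal human glucocerebrosidase (0.2 nM) with blue fluorogenic substrate (80 uM final) in citrate/phosphate pH 5.9 with 10mM sodium taurocholate, 0.01% tween-20; 40 min RT, NaOH/glycine stop; fluorescence Ex 365/Em 440; AC50 from a titration from 0.6 nM upwards.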

Experiment [2] can be described thus: AP1 Signaling Pathway (AID 357; active = well fitted curve in either direction with a large enough effect, not every such curve was filed as active; also: % is scaled to controls: 0 for no effect and ±100 for the full control effect). To be noted: ME-180 AP-1-bla reporter, EGF-induced, beta-lactamase ratio, 5 h; at 7.69 µM (top of the series) unless noted. The procedure, abridged: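 AP-1-bla ME-180 cells with beta-lactamase reporter under AP-1 response element, stimulated with EC50 EGF; compounds titrated, 5 hours at 37 degrees Celsius. CCF4 read at 460/530 nm ratio; positive and negative modulators judged by AC50.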

Experiment [3] is described as follows: NFAT Signaling Pathway (AID 444; active = well fitted curve in either direction with a large enough effect, not every such curve was filed as active;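 also: carbachol stimulus at about its EC50 of 1 µM final; % is scaled to controls: 0 for no effect and ±100 for the full control effect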). The settings on record: Jurkat NFAT-bla M1, carbachol, beta-lactamase ratio, 5 h; at 7.69 µM (top of the series) unless noted. The procedure, abridged: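 Jurkat cells carrying an NFAT-driven β-lactamase reporter and co-transfected muscarinic M1 receptor were treated with compound plus carbachol (1 uM final, an EC50 level) for 5 h at 37 °C. CCF4 loading followed for 1 h at RT; 460/530 nm ratio gave %activity.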

Experiment [4] can be described thus: Stat Signaling Pathway (AID 446; active = well fitted curve in either direction with a large enough effect, not every such curve was filed as active;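 also: ME-180 cervical cancer cells given 40 pM IL-6 alongside compound; SIE-controlled beta-lactamase reporter measured as 460/530 nm FRET emission ratio; % is scaled to controls: 0 for no effect and ±100 for the full control effect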). To be noted: ME-180 (cervical carcinoma) SIE beta-lactamase reporter, IL-6 stimulated, 5 h; at 7.69 µM (top of the series) unless noted. The procedure, abridged:
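Emission at 460 and 530 nm (excitation 405 nm) reports SIE-controlled beta-lactamase in ME-180 cells. Cells received compound with 40 pM IL-6 for 5 hrs at 37 C; data scaled between 300 pM IL-6 and 125 nM JAK-inhibitor controls.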

The target of experiment [5] is Glucocorticoid receptor (Homo sapiens) (UniProt P04150). Put plainly: GR-GFP Redistribution (AID 450;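 active = compounds whose dose series gives a full or clear partial fitted curve of increased nuclear translocation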; also: potency is read from the fitted curve at half-maximal effect). The settings on record: U2OS GR-GFP nuclear translocation, laser cytometry, 2 h.
Chain of Glucocorticoid receptor (Homo sapiens) (P04150 whole entry, looked up, the tested form may be a part): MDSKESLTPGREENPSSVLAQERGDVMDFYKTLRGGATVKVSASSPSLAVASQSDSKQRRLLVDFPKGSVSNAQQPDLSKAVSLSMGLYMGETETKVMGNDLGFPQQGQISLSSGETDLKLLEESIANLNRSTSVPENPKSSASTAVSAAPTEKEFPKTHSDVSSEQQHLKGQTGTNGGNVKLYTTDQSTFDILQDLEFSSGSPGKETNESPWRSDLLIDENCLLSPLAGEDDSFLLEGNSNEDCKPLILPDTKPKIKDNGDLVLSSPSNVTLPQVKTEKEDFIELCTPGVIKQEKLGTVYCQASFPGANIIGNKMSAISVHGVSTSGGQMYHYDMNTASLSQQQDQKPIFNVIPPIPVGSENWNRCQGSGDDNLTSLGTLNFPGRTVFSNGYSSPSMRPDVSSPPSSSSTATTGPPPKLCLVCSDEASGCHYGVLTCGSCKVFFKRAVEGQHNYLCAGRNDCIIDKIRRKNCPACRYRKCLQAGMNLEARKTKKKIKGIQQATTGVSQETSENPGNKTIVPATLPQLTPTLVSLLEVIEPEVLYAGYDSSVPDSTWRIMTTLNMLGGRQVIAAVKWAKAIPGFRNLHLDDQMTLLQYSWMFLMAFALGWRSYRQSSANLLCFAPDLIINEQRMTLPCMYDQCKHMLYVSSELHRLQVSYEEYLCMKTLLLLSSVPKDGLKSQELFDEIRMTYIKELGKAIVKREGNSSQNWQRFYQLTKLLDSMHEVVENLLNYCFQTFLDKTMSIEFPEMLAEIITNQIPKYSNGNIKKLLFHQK
Experiment [6] has the same target. Description: GR-EFC Redistribution (AID 451; calls by dose curve; also: potency is read from the fitted curve at half-maximal effect). To be noted: CHO-K1 GR-EFC translocation, beta-gal luminescence, 2 h. In outline: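 CHO-K1 cells stably expressing nuclear-localized β-gal enzyme acceptor and GR fused C-terminally to the enzyme donor fragment; ligand-driven nuclear translocation restores β-gal by complementation. Compounds titrated up to 46 uM final, 2 h at 37 °C; luminescence read.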

Experiment [7] has as its target 3',5'-cyclic-AMP phosphodiesterase 4B (Homo sapiens) (UniProt Q07343). Description: qHTS Assay for Inhibitors of PDE-IV (AID 607; active = well fitted activation curve with a large enough effect in the main read-out, with a control signal flat, not every such curve was filed as active; also: % of control where 0% means no effect). To be noted: HEK293 ACTOne CNG channel cells, membrane potential fluorescence; series mostly up to 22.9 µM. The procedure, abridged:
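The readout is membrane depolarisation from a cAMP-sensing CNG channel, detected with a potential dye at ex 535/em 590. Cells were HEK293-derived (endogenous PDE-IV) at 1000 cells/well, titrated up to 22.9 uM final.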
Background: In qHTS, concentration-response curves come from the screen itself.

The target in experiment [8] is Cytochrome P450 3A4 (Homo sapiens) (UniProt P08684). Description: qHTS Assay for Activators of Cytochrome P450 3A4 (AID 885). Also: nearly all actives have a fitted effect of over 65% in size. The settings on record: recombinant CYP3A4, Luciferin-PPXE luminescence, 60 min; series mostly up to 57.1 µM. In outline:
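Activators are scored by enhanced luminescence from CYP3A4 conversion of luciferin-PPXE (25uM, equal to KM) to luciferin, after 60 min at RT with an NADPH-regenerating system.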

Experiment [9] has as its target Dual specificity protein kinase CLK4 (Homo sapiens) (UniProt Q9HAZ1). Description: qHTS Assay for Inhibitors of CDC-like Kinase 4 (ADP-Glo Assay) (AID 1771). Also: nearly all actives have a fitted effect of over 70% in size. Also: potency is read from the fitted curve at half-maximal effect. The settings on record: recombinant CLK4, ADP-Glo luminescence; series mostly up to 80 µM. The procedure, abridged:
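25 nM Clk4, 100 uM RS peptide, 1 uM ATP (final); 2 mM MgCl2, 0.5 mM EGTA, 2.5 mM DTT, 0.01% Triton X-100; 1 hr RT. ADP-Glo readout: ATP depletion 45 min, conversion/luciferase 30 min, luminescence.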

The target is the same in experiment [10]. Put plainly: qHTS Assay for Inhibitors of CDC-like Kinase 4 (ADP-FP Assay) (AID 1795).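 Also: recombinant human CLK4 phosphorylating RS repeat peptide at 1 µM ATP; % is scaled to controls: 0 for no effect and ±100 for the full control effect; nearly all actives have a fitted effect of over 60% in size.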 To be noted: Transcreener ADP fluorescence polarization; series mostly up to 50 µM. In outline:
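FP readout: Orange Transcreener ADP2 tracer (4 nM) plus ADP antibody, read after 30 min at room temperature. Kinase step: 6.25 nM Clk4, 100 uM RS peptide, 1 uM ATP, pH 7.5, 1 h.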

Experiment [11] has as its target Ubiquitin carboxyl-terminal hydrolase 1 (Homo sapiens) (UniProt O94782). Put plainly: Inhibitors of USP1/UAF1: Pilot qHTS (AID 504865).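 Also: rhodamine fluorescence freed from ubiquitin-rhodamine substrate followed over time; top concentration of the series differs between compounds; % is scaled to controls: 0 for no effect and ±100 for the full control effect; nearly all actives have a fitted effect of over 35% in size.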 The settings on record: purified USP1/UAF1, Ub-rhodamine cleavage fluorescence; series mostly up to 54.9 µM. In outline: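 1nM USP1/UAF1 + cpd, 15 min RT; start w/ Ub-Rho 150nM final; kinetic FL 480/540 nm, 6 reads q60 s. Buffer 50mM HEPES pH 7.8, 0.5mM EDTA, 1mM TCEP, 0.01% Tween-20, 0.1 mg/ml BSA.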

Experiment [12] is described as follows: Primary qHTS for small molecule stabilizers of the endoplasmic reticulum resident proteome: Secreted ER Calcium Modulated Protein (SERCaMP) assay (AID 1508630). Also: % is scaled to controls: 0 for no effect and ±100 for the full control effect. To be noted: SH-SY5Y GLuc-SERCaMP (Gaussia luciferase released on ER calcium loss) secretion, thapsigargin, luminescence; series mostly up to 38.4 µM. In outline: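 The SH-SY5Y reporter protocol was run at 3 concentrations up to 38.3 uM (primary) or 11 concentrations (follow-up): 16 h compound, 100 nM thapsigargin for 4 h, then extracellular luciferase luminescence.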

Experiment [13] concerns the target Cytochrome P450 1A2 (Homo sapiens) (UniProt P05177). Description: p450-cyp1a2 (AID 410; calls by dose curve; also: potency is read from the fitted curve at half-maximal effect). The settings on record: recombinant CYP1A2, luciferin-ME demethylation, luminescence; series mostly up to 57 µM. The procedure, abridged: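 20nM CYP1A2, 100uM Luciferin-ME (=Km), 100mM KPO4; cpd 10 min RT; +NADPH regen, 60 min RT; stop/detect 20 min; luminescence. Normalized to furafylline 57 uM = full inhibition.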

Experiment [14] has as its target Mitogen-activated protein kinase 10 (Mus musculus) (UniProt Q61831). Put plainly: JNK3 AlphaScreen Assay (AID 530; active = well fitted curve in either direction with a large enough effect, not every such curve was filed as active). To be noted: JNK3 lysate, c-Jun phosphorylation; series mostly up to 57.1 µM. In outline:
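Biotinylated GST-cJun(1-79) served as substrate for JNK3 in HepG2 lysates stimulated with IL-1beta and TNF-alpha. ATP was 10 uM final, pH 7.6. Ser73 phosphorylation was quantified by AlphaScreen (680 nm excitation).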
(Alpha assays give light when donor and acceptor beads are brought close together.)

Experiment [15] concerns the target Cytochrome P450 3A4 (Homo sapiens) (UniProt P08684). Description: qHTS Assay for Inhibitors and Substrates of Cytochrome P450 3A4 (AID 884). Also: potency is read from the fitted curve at half-maximal effect; nearly all actives have a fitted effect of over 50% in size. The settings on record: recombinant CYP3A4, Luciferin-PPXE luminescence; series mostly up to 57.1 µM. In outline:
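Luminescent readout of luciferin produced by CYP3A4 (20 nM) dealkylation of Luciferin-PPXE, 25 uM (its KM). NADPH-driven reaction ran 60 min at RT after 10 min compound preincubation; data scaled to 57 uM ketoconazole as 100% inhibition.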

Experiment [16] deals with Cytochrome P450 2D6 (Homo sapiens) (UniProt P10635). Description: qHTS Assay for Inhibitors and Substrates of Cytochrome P450 2D6 (AID 891). Also: potency is read from the fitted curve at half-maximal effect; nearly all actives have a fitted effect of over 60% in size. The settings on record: recombinant CYP2D6, luciferin-ME EGE luminescence; series mostly up to 57.1 µM. In outline:
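Luminescent read-out of luciferin formed by 5 nM human CYP2D6 demethylating 30 uM Luciferin-ME EGE (Km level) over 60 min at room temperature after NADPH regeneration addition. Data normalized to full inhibition by 1.43 uM quinidine.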

Experiment [17] addresses Cytochrome P450 2C19 (Homo sapiens) (UniProt P33261). Put plainly: qHTS Assay for Inhibitors and Substrates of Cytochrome P450 2C19 (AID 899). Also: potency is read from the fitted curve at half-maximal effect; nearly all actives have a fitted effect of over 60% in size. The settings on record: recombinant CYP2C19, luciferin-H EGE luminescence; series mostly up to 57.1 µM. The procedure, abridged: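 Human CYP2C19 (5nM) with Luciferin-H EGE at 10uM (its KM) in 50mM KPO4 was preincubated with compound for 10 min at 37C. NADPH regeneration started a 60 min 37C reaction. Luciferin was read by luminescence, normalized to 57uM ketoconazole.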

The structures appear in SMILES notation. A number with no mark means an inactive call. Results filed as inconclusive are left out. Activity calls are given as the source filed them. Unless noted, calls follow the shape of the dose curve; as a rule, active = well fitted curve in the direction sought with a large enough effect; inconclusive = small, poorly fitted or top-dose-only effect, or another doubt; inactive = no such curve, though single readings can be large; an effect the other way counts as inactive or inconclusive. Bounds are passed on as bounds.

Chain of Cytochrome P450 1A2 (Homo sapiens) (P05177 whole entry, looked up): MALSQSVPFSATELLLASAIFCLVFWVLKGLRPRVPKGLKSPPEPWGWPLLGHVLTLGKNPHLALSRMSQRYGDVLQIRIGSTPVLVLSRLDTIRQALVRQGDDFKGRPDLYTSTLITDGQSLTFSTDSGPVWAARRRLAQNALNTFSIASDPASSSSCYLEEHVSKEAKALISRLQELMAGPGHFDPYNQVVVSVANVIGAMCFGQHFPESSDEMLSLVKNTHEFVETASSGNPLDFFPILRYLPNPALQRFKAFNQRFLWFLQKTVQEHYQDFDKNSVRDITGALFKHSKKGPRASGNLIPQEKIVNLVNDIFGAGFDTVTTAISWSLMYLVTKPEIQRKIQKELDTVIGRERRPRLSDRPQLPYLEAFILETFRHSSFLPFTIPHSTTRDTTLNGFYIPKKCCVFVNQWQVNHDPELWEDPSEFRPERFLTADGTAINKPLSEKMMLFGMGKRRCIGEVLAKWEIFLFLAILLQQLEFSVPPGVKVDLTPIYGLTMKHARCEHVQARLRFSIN
Chain of Lysosomal acid glucosylceramidase (Homo sapiens) (P04062 whole entry, looked up): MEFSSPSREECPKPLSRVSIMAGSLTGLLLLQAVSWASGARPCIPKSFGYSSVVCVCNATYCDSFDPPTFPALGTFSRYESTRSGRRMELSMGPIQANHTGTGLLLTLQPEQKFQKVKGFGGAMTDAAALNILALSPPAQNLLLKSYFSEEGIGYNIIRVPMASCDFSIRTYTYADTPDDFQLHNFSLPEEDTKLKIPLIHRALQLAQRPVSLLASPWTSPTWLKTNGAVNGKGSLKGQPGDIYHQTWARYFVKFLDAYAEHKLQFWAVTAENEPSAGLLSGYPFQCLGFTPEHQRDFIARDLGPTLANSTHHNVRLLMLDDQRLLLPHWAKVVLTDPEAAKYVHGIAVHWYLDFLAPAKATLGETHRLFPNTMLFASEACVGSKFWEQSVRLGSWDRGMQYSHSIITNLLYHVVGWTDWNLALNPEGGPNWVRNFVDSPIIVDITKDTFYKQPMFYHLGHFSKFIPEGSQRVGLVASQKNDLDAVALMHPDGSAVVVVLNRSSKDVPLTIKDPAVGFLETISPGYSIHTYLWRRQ
Chain of Ubiquitin carboxyl-terminal hydrolase 1 (Homo sapiens) (O94782 whole entry, looked up): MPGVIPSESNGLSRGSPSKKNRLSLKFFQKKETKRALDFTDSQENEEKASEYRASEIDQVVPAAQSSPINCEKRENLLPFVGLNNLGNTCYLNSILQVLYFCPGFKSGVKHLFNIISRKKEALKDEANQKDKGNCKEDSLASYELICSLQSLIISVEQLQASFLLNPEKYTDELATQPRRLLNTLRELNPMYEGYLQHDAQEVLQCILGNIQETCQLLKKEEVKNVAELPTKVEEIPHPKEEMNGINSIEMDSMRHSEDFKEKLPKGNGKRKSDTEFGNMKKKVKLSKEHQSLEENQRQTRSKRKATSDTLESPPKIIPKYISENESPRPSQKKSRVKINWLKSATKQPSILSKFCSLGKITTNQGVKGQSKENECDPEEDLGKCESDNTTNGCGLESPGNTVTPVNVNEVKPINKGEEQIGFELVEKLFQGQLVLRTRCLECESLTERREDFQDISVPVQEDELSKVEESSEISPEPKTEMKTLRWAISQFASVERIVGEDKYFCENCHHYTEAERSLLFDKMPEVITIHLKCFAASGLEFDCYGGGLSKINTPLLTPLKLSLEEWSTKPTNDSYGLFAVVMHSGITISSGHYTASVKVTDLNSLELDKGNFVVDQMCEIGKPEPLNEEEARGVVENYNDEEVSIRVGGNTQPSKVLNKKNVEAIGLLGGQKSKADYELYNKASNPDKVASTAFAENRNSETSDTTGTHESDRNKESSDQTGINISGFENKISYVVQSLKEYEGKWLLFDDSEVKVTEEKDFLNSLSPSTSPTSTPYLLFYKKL
Chain of Cytochrome P450 3A4 (Homo sapiens) (P08684 whole entry, looked up): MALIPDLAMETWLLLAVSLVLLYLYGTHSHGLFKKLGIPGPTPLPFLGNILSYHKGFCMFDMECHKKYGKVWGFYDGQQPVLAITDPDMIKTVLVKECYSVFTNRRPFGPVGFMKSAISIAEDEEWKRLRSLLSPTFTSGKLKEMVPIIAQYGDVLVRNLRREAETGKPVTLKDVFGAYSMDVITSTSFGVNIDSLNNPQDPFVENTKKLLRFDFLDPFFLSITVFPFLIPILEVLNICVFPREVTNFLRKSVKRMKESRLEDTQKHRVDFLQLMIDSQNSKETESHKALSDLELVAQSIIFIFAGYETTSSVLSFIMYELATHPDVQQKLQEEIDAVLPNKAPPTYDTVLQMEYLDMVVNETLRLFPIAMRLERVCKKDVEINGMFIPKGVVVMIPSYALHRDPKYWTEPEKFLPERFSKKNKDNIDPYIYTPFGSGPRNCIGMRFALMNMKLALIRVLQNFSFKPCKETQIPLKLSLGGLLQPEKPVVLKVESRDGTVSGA
Chain of Dual specificity protein kinase CLK4 (Homo sapiens) (Q9HAZ1 whole entry, looked up): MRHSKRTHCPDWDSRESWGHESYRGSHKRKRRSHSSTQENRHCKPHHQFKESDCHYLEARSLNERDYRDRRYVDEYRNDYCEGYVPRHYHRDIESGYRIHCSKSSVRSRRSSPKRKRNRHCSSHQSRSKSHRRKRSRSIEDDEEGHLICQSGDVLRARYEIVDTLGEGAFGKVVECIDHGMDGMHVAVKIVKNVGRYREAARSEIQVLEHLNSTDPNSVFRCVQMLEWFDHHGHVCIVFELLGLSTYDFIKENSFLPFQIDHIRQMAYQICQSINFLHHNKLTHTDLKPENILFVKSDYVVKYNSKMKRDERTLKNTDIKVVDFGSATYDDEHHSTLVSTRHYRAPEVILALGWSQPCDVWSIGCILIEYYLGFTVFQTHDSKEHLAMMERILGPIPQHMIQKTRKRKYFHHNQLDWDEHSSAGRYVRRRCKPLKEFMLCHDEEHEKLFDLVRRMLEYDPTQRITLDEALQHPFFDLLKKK
Chain of 3',5'-cyclic-AMP phosphodiesterase 4B (Homo sapiens) (Q07343 whole entry, looked up): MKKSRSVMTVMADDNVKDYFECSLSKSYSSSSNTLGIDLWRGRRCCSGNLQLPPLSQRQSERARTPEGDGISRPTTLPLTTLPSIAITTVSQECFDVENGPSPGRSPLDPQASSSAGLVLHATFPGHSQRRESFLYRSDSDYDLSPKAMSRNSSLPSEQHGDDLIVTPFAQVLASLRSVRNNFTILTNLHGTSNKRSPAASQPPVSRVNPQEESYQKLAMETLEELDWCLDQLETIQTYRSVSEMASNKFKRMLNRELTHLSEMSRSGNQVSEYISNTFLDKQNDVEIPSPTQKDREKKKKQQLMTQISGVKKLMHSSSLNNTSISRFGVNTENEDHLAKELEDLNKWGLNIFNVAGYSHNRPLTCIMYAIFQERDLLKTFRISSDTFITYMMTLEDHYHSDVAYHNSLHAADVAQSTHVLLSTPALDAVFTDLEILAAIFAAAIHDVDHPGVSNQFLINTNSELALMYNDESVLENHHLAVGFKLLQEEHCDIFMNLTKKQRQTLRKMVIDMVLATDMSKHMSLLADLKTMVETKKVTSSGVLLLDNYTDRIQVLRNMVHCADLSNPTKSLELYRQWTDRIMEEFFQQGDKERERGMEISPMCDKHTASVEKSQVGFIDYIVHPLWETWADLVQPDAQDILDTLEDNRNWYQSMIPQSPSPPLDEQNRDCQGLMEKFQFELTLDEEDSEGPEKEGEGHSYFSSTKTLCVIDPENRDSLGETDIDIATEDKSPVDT
Chain of Cytochrome P450 2D6 (Homo sapiens) (P10635 whole entry, looked up): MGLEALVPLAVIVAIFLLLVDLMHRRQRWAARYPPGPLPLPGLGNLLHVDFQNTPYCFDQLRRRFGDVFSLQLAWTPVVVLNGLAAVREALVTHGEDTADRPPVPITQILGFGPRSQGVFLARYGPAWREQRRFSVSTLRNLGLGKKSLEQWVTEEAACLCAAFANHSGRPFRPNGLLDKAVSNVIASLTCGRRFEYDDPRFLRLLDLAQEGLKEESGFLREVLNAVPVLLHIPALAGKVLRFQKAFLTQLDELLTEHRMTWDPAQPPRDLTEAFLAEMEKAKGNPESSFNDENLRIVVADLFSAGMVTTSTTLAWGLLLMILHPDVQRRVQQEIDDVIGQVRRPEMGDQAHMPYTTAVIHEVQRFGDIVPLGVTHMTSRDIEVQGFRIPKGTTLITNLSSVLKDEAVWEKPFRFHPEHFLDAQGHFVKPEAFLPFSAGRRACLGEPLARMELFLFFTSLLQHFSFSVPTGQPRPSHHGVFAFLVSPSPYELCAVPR

In the case of `CN(C)c1ncc2nc(-c3cccs3)c(=O)n(C)c2n1`, the Potency in [1] is above 11.4 µM; in [5], above 9.22 µM; in experiment [6], above 46 µM. Further, the activity change, negative = inhibition was 1.79% in [2] and -2.27% in experiment [3]. The activity, negative = inhibition in experiment [4] is 23.5%. Besides, the Potency entry in experiment [7], in experiment [8], in experiment [9], in experiment [10] and in [11] was “inactive” throughout. Also, the outcome in experiment [12] was inactive.
For `COc1ccccc1CNc1ccnc(-c2ccc(N(C)C)cc2)n1`, the activity change, negative = inhibition in experiment [2] was -10.1%; in experiment [3] it was -1.75%. Moreover, the Potency in [13] was 0.794 µM (active); in experiment [5] it was above 46 µM; in experiment [6], above 46 µM; in [15] it was 7.94 µM (active); in experiment [16], 0.501 µM (active). Moreover, the activity, negative = inhibition in experiment [4] was -10.8%. In addition, the Potency result in experiment [14], in experiment [7], in [8], in experiment [9], in experiment [10] and in experiment [11] was “inactive” in each case. In experiment [12], the outcome was inactive.
In the case of `CN(Cc1ccco1)c1ccnc(-c2cccnc2)n1`, the Potency in [1] was above 11.4 µM; in experiment [13], 0.794 µM (active); in [5], above 46 µM; in [6] it was above 46 µM; in experiment [16] it was 7.94 µM (active); in experiment [17], 6.31 µM (active). The activity change, negative = inhibition in experiment [2] is 16.2%; in [3], -13.4%. The activity, negative = inhibition in experiment [4] is 17.8%. Further, the Potency result in experiment [14], in experiment [7], in [8], in [10] and in experiment [11] was “inactive” throughout. In addition, the outcome in [12] was inactive.
In the case of `CN(Cc1ccco1)c1ncncc1-c1cccnc1`, the Potency is above 11.4 µM in experiment [1]; 5.01 µM (active) in experiment [13]; above 46 µM in [5]; above 46 µM in experiment [6]; 2.51 µM (active) in experiment [15]. Moreover, the values for the activity change, negative = inhibition in [2] and in [3] were 1.77% and -11.4%, respectively. In [4], the activity, negative = inhibition is 17.1%. For the same molecule, the Potency result in experiment [14], in experiment [7], in experiment [8], in [10] and in experiment [11] was “inactive” throughout. The result in experiment [12] was inactive.
With `CNc1nc(-c2ccc(C(=O)N(C)C)cc2)nc2ccccc12`, the results for the activity change, negative = inhibition in experiment [2] and in experiment [3] were 7.59% and 23.4%, respectively. Also, the activity, negative = inhibition in [4] was -0.956%. The figures for the Potency in [5], in experiment [6] and in experiment [9] were above 46 µM, above 46 µM and 28.2 µM (active), respectively. Further, the Potency entry in experiment [14], in experiment [7] and in [11] was “inactive” throughout. Besides, the result in experiment [12] was inactive.
For the molecule `CC(=O)NCCNc1nc(-c2c(C)noc2C)nc2ccccc12`, the Potency in experiment [1] was above 11.4 µM; in experiment [13] it was 1.58 µM (active); in experiment [5], above 46 µM; in experiment [6] it was above 46 µM. In addition, the activity change, negative = inhibition in experiment [2] is 5.25%; in experiment [3], 6.76%. The activity, negative = inhibition in [4] is 1.96%. Besides, the Potency result in experiment [14], in [7], in experiment [8], in experiment [10] and in experiment [11] was “inactive” in each case. Also, the outcome in experiment [12] was inactive.

Source of the values: PubChem BioAssay (NCATS).
